GRK2 aptamer HTS: compounds blocking aptamer binding on GRK2 – biochemical, human GRK2, bead flow cytometry, HTS, primary screen. hit rate 0.59% among 330,000. Beta-adrenergic receptor kinase 1 (Homo sapiens), P25098. inhibition of aptamer binding, % at 10 µM. FAM-aptamer displacement from GRK2;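 active means inhibition of aptamer binding above 40%, roughly 3 SD of noise, on plates passing a quality check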;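 further: median bead fluorescence of bound FAM aptamer so fluorescent compounds give negative values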
Beta2AR agonist: beta2AR agonists driving receptor internalization, primary screen, cell-based, FAP fluorogen, flow cytometry; Beta-2 adrenergic receptor (Homo sapiens), P07550; Am2.2-beta2AR cells; response, % (no concentration beside the values); hit rate 0.43% among 340,000; AID 504454, 2011;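 active means response above a set limit, near 3 SD of response in nonfluorescent compounds, cut at about 42% in these data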
MEKK2 WT-MEK5: modulators of MEK5 binding to wildtype MEKK2, primary screen, biochemical, multiplex bead flow cytometry, Alexa488-MEK5. Alexa488-MEK5 binding to MEKK2 WT; actives lie on both sides. binding response (% of control), % at 10 µM. hit rate 1.1% among 290,000. AID 1531, 2009; in the data active means binding response below about 67% or above about 130%
MEKK2 mut-MEK5: MEK5 binding signal on mutant MEKK2 PB1, primary screen, biochemical, multiplex bead flow cytometry, Alexa488-MEK5; Alexa488-MEK5 binding to MEKK2 mutant; hit rate 0.35% among 290,000; percent response, % at 10 µM; AID 1530, 2009; in the data active means percent response above about 24%, passing the limit was not always enough
MEKK3 PB1 HTS: modulators of MEKK3-MEK5 PB1 binding, primary screen, biochemical, wildtype MEKK3, multiplex bead flow cytometry, Alexa488-MEK5 | Mitogen-activated protein kinase kinase kinase 3 (Homo sapiens), Q99759 | bead-based flow cytometry, Alexa488-MEK5 binding to MEKK3; actives lie on both sides; 0 = blocked by unlabeled MEK5, 100 = vehicle | binding response (% of control), % at 10 µM | hit rate 1.4% among 290,000 | AID 1529, 2009;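 active means binding response more than 3 SD above or below the average of its plate-row segment, actives on both sides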;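 further: Alexa488 bead fluorescence after subtracting the streptavidin-only scavenger bead signal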
Target sequence (Q99759 whole entry, looked up): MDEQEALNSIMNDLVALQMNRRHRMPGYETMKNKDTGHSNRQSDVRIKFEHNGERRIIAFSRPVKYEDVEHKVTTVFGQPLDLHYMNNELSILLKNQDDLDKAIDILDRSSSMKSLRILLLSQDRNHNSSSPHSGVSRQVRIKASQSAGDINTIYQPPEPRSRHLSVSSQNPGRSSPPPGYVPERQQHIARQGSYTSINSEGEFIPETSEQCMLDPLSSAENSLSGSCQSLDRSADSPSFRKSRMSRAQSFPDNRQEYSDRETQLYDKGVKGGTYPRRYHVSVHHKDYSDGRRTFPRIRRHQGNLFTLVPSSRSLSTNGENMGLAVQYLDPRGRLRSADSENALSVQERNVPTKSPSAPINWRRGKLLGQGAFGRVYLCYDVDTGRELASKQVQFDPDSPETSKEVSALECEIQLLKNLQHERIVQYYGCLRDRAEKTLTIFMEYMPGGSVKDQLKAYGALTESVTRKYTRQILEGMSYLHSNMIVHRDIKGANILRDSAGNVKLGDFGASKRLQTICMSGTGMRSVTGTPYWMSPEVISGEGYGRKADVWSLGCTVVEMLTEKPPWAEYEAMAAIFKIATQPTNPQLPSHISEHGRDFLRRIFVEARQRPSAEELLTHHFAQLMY
MEKK2wt confirm: modulators of MEK5 binding to wildtype MEKK2, confirmation, biochemical, single concentration, multiplex bead flow cytometry; Alexa488-MEK5 binding to MEKK2 WT; actives lie on both sides; shares compounds with MEKK3 PB1 HTS; binding response (% of control), % at 10 µM; hit rate 2.4% among 5,900; in the data active means binding response below about 16% or above about 210%; inactive means in between
MEKK2mut-MEK5: mutant MEKK2 PB1-MEK5 binding signal retest – biochemical, single concentration, multiplex bead flow cytometry, confirmation; shares compounds with MEKK3 PB1 HTS; Alexa488-MEK5 binding to MEKK2 mutant; percent response, % at 10 µM; hit rate 2% among 5,900; in the data active means percent response mostly above about 71%, no sharp cut-off; inactive means mostly below about 38%;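 further: higher means compound restores mutant binding toward wildtype level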
MEKK3 confirm: MEKK3 wild-type PB1 binding to MEK5, inhibitors, confirmation, biochemical, bead multiplex flow cytometry, single concentration, wildtype; shares compounds with MEKK3 PB1 HTS; Alexa488-MEK5 binding to MEKK3; active compounds read low; binding response (% of control), % at 10 µM; hit rate 1.8% among 5,900; AID 1894, 2009;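 active means binding response below 72% of control, or above a set upper limit, though filed actives all read lower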;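 further: lower values mean stronger disruption of MEK5 binding to MEKK3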
Hits are given with their value; n = inactive; x = not tested or not shown; [ ] = dose if it differs, or a comment. Hits are enriched below; roughly 2.9% of the tested compounds scored in any of these assays.

SMILES	GRK2 aptamer HTS	Beta2AR agonist	MEKK2 WT-MEK5	MEKK2 mut-MEK5	MEKK3 PB1 HTS	MEKK2wt confirm	MEKK2mut-MEK5	MEKK3 confirm
Cc1cc2oc3ccc(NCCCN4CCOCC4)cc3c(=O)c2cc1C	n	n	144	n	n	n	n	n
COc1cc2c(C(=O)NCCCN3CCN(c4cccc(Cl)c4)CC3)cn(C)c(=O)c2cc1OC	n	n	146	n	127	n	n	n
Cc1[nH]c2ccccc2c1N=Nc1cccc(C(=O)O)c1	n	n	n	n	68.0[inhibitor]	n	n	n
CC1(C(=O)NCCOc2ccccc2Cl)CC1(Cl)Cl (configuration not stated)	n	n	n	n	n	x	x	x
O=C(c1cccc([N+](=O)[O-])c1)N1CCN(c2ncccn2)CC1	n	n	n	32	n	n	n	n
CC1CCCN(C(=O)c2ccc(NS(=O)(=O)c3cccc([N+](=O)[O-])c3)cc2)C1 (configuration not stated)	n	n	x	x	x	x	x	x
CCN1CCN(c2cc(N3CCc4ccccc4C3)c(F)cc2[N+](=O)[O-])CC1	n	n	151	n	n	n	n	n
c1cc(Nc2ncnc3sccc23)cc(-c2nnc3n2CCCCC3)c1	n	n	-1.0[inhibitor]	n	-1.0[inhibitor]	n	n	n
C#CCOCCOCCOCCNc1nc(N2CCN(C(=O)[C@H]([C@@H](C)CC)n3cc([C@@H](N)CO)nn3)CC2)nc(N2CCN(C(=O)[C@H]([C@@H](C)CC)n3cc([C@@H](N)Cc4ccc(O)cc4)nn3)CC2)n1	n	n	134	n	n	n	n	n
CN1CCN(c2ccc(Cl)cc2NC(=O)c2ccc(S(=O)(=O)N(C)C)cc2)CC1	n	n	136	n	n	n	n	n
c1ccc2c(-c3cncc4ccccc34)cncc2c1	n	n	x	x	x	x	x	x
CC(C)CCNC(=S)Nc1ccc(Br)cc1	n	n	n	n	n	x	x	x
Cc1ccc(C(=O)N/C(=C\c2ccc(-c3cccc([N+](=O)[O-])c3)o2)C(=O)NCCCN(C)C)cc1	n	n	141.0	n	n	n	n	n
C/C(=N\NC(=O)c1cc(O)cc(O)c1)c1ccc(NC(=O)Cc2ccccc2)cc1	52	n	68[inhibitor]	n	71[inhibitor]	n	n	70
COC(=O)c1sc(NC(=O)COc2ccc(OC)cc2)nc1C	n	n	n	n	n	x	x	x
Cc1cccc(C)c1NC(=S)N(c1ccccc1)C(C)C	n	n	n	n	n	x	x	x
CCOC(=O)Cc1csc(NC(=O)COc2ccc(N(C)S(=O)(=O)c3ccc(C)cc3)cc2)n1	n	n	n	n	128	n	n	n
Cc1c(CCC(=O)N[C@@H](CC(C)C)C(=O)O)c(=O)oc2cc3oc4c(c3cc12)CCCC4	n	n	n	n	n	x	x	x
O=C(CN1CCOCC1)Nc1ccccc1Sc1ccccc1	n	n	n	n	n	x	x	x
COc1ccc(-c2noc(CCC(=O)NCC3CCN(Cc4cccc(C)c4)CC3)n2)cc1	n	n	143	39	n	n	n	n
CC1=C(C(=O)OCCOc2ccccc2)C(c2coc3ccccc3c2=O)C2=C(CCCC2=O)N1 (configuration not stated)	n	n	n	n	69[inhibitor]	n	n	n
O=C1CCC([N+](=O)[O-])C(c2cc3c(cc2Br)OCO3)N1 (configuration not stated)	n	n	n	n	156.0	n	n	n
CSc1ncc(C(=O)Nc2ccccc2)cn1	n	n	n	n	n	x	x	x
Cc1ccc2nc(Cl)c(CN(C(=O)c3cnccn3)C3CCCCC3)cc2c1	n	n	-2.0[inhibitor]	n	2.0[inhibitor]	n	n	n
Nc1ccc(-c2nc3ccc(N)cc3[nH]2)cc1	n	n	n	n	n	x	x	x
SMILES	GRK2 aptamer HTS	Beta2AR agonist	MEKK2 WT-MEK5	MEKK2 mut-MEK5	MEKK3 PB1 HTS	MEKK2wt confirm	MEKK2mut-MEK5	MEKK3 confirm
CCOC(=O)c1sc(NC(=O)CSc2nnnn2-c2ccc(C)cc2)c(C(=O)OCC)c1C	n	n	n	n	n	x	x	x
O=C(NC1CCN(Cc2ccccc2)CC1)c1ccc(Cn2c(=S)[nH]c3ccc(N4CCOCC4)cc3c2=O)cc1	n	n	154	n	n	n	n	n
CCOC(=O)C1CCN(C(=O)c2ccc(Cl)c(S(=O)(=O)N3CCOCC3)c2)CC1	n	n	n	n	n	x	x	x
CC(C)(C)c1ccccc1OCCOCCN1CCCCCC1	n	n	164	n	n	n	n	n
N=c1sccn1CC(=O)Nc1ccccc1Sc1ccccc1	n	n	178.0	n	156.0	n	n	n
CC(C)CCNC(=O)/C=C/c1ccc(Br)cc1	n	n	2.0[inhibitor]	n	2.0[inhibitor]	n	n	n
COc1ccc(C(=O)NCCN2CCN(C(=O)c3ccc(OC)c(OC)c3)CC2)cc1OC	n	n	n	n	n	x	x	x
CN(C)CCN(C(=O)CCc1ccccc1)c1nc2c(F)cc(F)cc2s1	n	n	n	n	n	x	x	x
O=C(Nc1cccc(O)c1)c1cccc(NC(=O)c2cccs2)c1	n	n	n	n	n	x	x	x
CN1CCN(C(=O)CSc2ccc(Cl)cc2)CC1	n	n	n	n	75[inhibitor]	n	n	n
CCOc1ccc(N(C(=O)c2snc(C(N)=O)c2N)C(C(=O)NC2CCCC2)c2ccncc2)cc1 (configuration not stated)	n	n	x	x	x	x	x	x
O=C(CSc1nc(-c2ccccc2)c(-c2ccccc2)[nH]1)Nc1ccc2c(c1)OCO2	n	n	n	n	146	n	n	n
COc1ccc(OC)c(NC(=O)Nc2nnc(N3CCCCC3C)s2)c1 (configuration not stated)	n	n	n	n	n	x	x	x
CCc1sc(C(=O)Nc2ncccc2C)cc1C	n	n	n	n	n	x	x	x
O=C(Nc1ccccc1)c1cccc(N2CCCC2=O)c1	n	n	n	n	61[inhibitor]	n	n	n
COC(=O)CC1C(=O)NCCN1C(=O)CSc1nnc(Nc2ccc(OC)cc2)s1 (configuration not stated)	n	n	n	n	122	n	n	n
CCOc1ccc(CCNC(=O)CN2C(=O)NC3(CCCC3)C2=O)cc1OCC	n	n	n	n	n	x	x	x
